These sequences were tested against C14orf149 (assay: pooled miR-30 sensor sort-seq; sequence = guide strand). Settings: shRNA.
For ATGTCCAGGAACATCCACCATG, the sensor-assay potency score (higher = more potent) was -1.62. With TTAAAATCACCACATTTCGCTT the sensor-assay potency score (higher = more potent) was -0.838. Work on TCATCTTCTATTATAAAGCTTG yielded a sensor-assay potency score (higher = more potent) of -0.499.

These sequences were tested against C14orf181 in the same assay as above. Settings: shRNA.
TTCGGTTTTGTGCAAGGGGGAA gave a sensor-assay potency score (higher = more potent) of -0.823. TTCGCCTGGAGCGCGTCCCTTC was tested, and the sensor-assay potency score (higher = more potent) was -1.3. For TTAGCTTGGAGGTGGTGGTGGG, the sensor-assay potency score (higher = more potent) was -0.365. Work on TTCGGAGTGAAGGAGGCGCTGC yielded a sensor-assay potency score (higher = more potent) of -1.09. Work on AAAGTCTTCGGAGTGAAGGAGG yielded a sensor-assay potency score (higher = more potent) of -0.89. TGCACTGCCGCTTCCGACCGGG showed a sensor-assay potency score (higher = more potent) of -0.747. Sequence AAAGTGAAAGTCTTCGGAGTGA has a sensor-assay potency score (higher = more potent) of 0.018. For TTTAGCTTGGAGGTGGTGGTGG, the sensor-assay potency score (higher = more potent) was 0.0381. With TAGCTTGGAGGTGGTGGTGGGG the sensor-assay potency score (higher = more potent) was -0.69. In the case of TAACCCTTCGCTGACCCGGCGT, the sensor-assay potency score (higher = more potent) was -0.821. For TATTTTAGCTTGGAGGTGGTGG, the sensor-assay potency score (higher = more potent) was -0.309. For AGGTATTTTAGCTTGGAGGTGG, the sensor-assay potency score (higher = more potent) was -1.31.
Also: reference of the scale not given here.
